# Source: PubChem (National Center for Advancing Translational Sciences (NCATS))
# The full list was thinned out, with hits kept by preference.
# SARS PLP yeast: blocks SARS-CoV papain-like protease in a yeast assay. S. cerevisiae expressing SARS-CoV PLpro, growth rescue. Potency, µM (titrated, usually from 32.9 µM), without a hit: at the top dose activity, positive = growth rescue, most hits filed as activators. hit rate 0.19% among 330,000. AID 485353; calls by dose curve; further: potency means the concentration at half of the fitted maximal effect; 0% is about no effect; nearly all actives have a fitted effect of over 55% in size
# Shiga toxin inh: blocks Shiga toxin action in Vero cells; Vero cells, Shiga toxin protein synthesis inhibition reporter; inhibition, % at 38.7 µM; hit rate 9.2% among 290,000; AID 2315; in the data active means inhibition mostly above about 28%, no sharp cut-off; inactive means mostly below about 43%; further: 0% is about no effect
# AmpC inh no detg: inhibitors of E. coli AmpC beta-lactamase without detergent; Potency, µM (doses to about 57.1 µM), inactives show at the highest dose activity change, negative = inhibition, actives largely listed as inhibitors; AmpC nitrocefin hydrolysis, absorbance 480 nm, 0.0001% Triton; AID 485341; hit rate 0.52% among 330,000;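 further: potency means the concentration at half of the fitted maximal effect; plate controls were no compound for no effect and no enzyme for full effect; nearly all actives have a fitted effect of over 20% in size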
# Target sequence (P00811 whole entry, looked up): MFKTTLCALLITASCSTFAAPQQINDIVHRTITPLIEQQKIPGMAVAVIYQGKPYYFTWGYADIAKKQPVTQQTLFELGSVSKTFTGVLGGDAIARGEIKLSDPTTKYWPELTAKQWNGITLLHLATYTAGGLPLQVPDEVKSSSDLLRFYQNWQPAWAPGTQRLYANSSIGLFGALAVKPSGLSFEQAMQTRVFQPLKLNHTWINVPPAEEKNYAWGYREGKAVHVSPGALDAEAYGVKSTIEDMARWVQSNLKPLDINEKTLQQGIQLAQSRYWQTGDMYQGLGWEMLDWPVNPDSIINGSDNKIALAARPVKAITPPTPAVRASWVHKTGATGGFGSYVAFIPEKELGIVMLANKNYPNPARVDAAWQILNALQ
#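 AmpC (5.3 nM in the dispensed reagent) in 20 mM phosphate pH 7.0 with 0.01% (detergent screen) or 0.0001% Triton X-100 was preincubated with compounds for 15 min at room temperature. Nitrocefin was then added from an 800 uM solution, and hydrolysis was followed at 480 nm.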
# AmpC inh detg: AmpC beta-lactamase inhibition with detergent present. P00811. hit rate 0.041% among 370,000. AmpC hydrolysis of nitrocefin, absorbance 480 nm, 0.01% Triton. Potency, µM (top dose mostly 114 µM), for inactives: at the top dose activity change, negative = inhibition, actives largely listed as inhibitors;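 further: potency means the concentration at half of the fitted maximal effect; 0% = no-compound wells and -100% = no-enzyme wells; nearly all actives have a fitted effect of over 25% in size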
#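 20 mM phosphate pH 7.0 + 0.01% (detergent screen) or 0.0001% Triton X-100; 5.3 nM AmpC reagent; cpd preinc 15 min RT; nitrocefin (800 uM stock) to start; A480 q20 s × 4 min; Activity was normalised to no-enzyme and no-compound control wells.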
# AMA1-RON2 inh: inhibitors of Plasmodium falciparum AMA1-RON2 interaction; AlphaScreen AMA1-biotinylated RON2 peptide binding; Potency, µM (titrated, usually from 58.2 µM), for inactives: top-dose activity change, negative = inhibition, actives largely listed as inhibitors; hit rate 0.2% among 360,000;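 further: potency means the concentration at half of the fitted maximal effect; 0% = vehicle wells and -100% = peptide control; nearly all actives have a fitted effect of over 45% in size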
#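 AMA1 (3D7) with his tag at 25 nM final met compounds first, then biotinylated RON2 peptide at 25 nM; detection used donor plus acceptor beads, 10 µg/mL apiece, read by AlphaScreen after 30 min at room temperature.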
# CHX counter: counter-screen hit for Shiga toxin inhibitors, cycloheximide; cell reporter, cycloheximide protein synthesis inhibition counterscreen; max response, %; hit rate 12% among 300,000; AID 2314; in the data active means max response mostly above about 13%, no sharp cut-off; inactive means mostly below about 14%; further: read at 38.3 µM for the half of the compounds with a filed dose; 0% is about no effect
# An asterisk follows results filed as active; ? = inconclusive; nt = no result given; [ ] = another dose, or the depositor's remark. Unless noted, the call rests on the fitted dose curve; in most records, active means well fitted curve in the direction sought with a large enough effect; inconclusive means small, poorly fitted or top-dose-only effect, or another doubt; inactive means no such curve, though single readings can be large; an effect the other way counts as inactive or inconclusive.
SMILES,SARS PLP yeast,Shiga toxin inh,AmpC inh no detg,AmpC inh detg,AMA1-RON2 inh,CHX counter
CCOc1ccc(NC(=O)c2ccc(CNc3c(NC4CCCCC4)c(=O)c3=O)cc2)cc1,12.9%,-6.1,-27.1%,?,0.8%,-5.2
CCS(=O)(=O)c1ncc(Cl)c(C(=O)NCc2ccccc2)n1,nt,nt,nt,-2.3%,nt,nt
CN(C(=O)c1ccc(OC2CCN(C(=O)c3cccnc3)CC2)cc1)C1CCCCC1,-0.5%,-4.0,105.6%,7.0%,-11.3%,-1.5
CN(CCc1ccccc1)Cc1nc(-c2cnccn2)no1,-0.8%,-6.7,-0.2%,5.2%,-10.6%,1.9
CCC(=O)Nc1cccc(-c2cnc3ccccc3n2)c1,-1.2%,35.7*,-3.3%,-0.5%,-6.9%,47.1*
COc1ccc(/C=N/Nc2nc(Nc3ccccc3)nc(N3CCCC3)n2)cc1,1.6%,69.1,-35.1%,2.3%,37.4%,17.2
Cc1cc(Nc2ccccc2)n(C(=O)c2ccccc2)n1,-27.2%,72.6,-10.7%,-1.3%,-9.6%,47.2*
CC(=C/c1ccccc1)/C=N/NC(=O)CSc1nc(C)cc(C)n1,-21.0%,-13.0,3.8%,-1.3%,19.7%,10.2
CNC(=O)c1ccc(-n2nc(C)cc2-c2ccccc2)cc1,1.8%,21.8,33.8%,0.8%,-7.2%,-0.7
Cc1ccc(OCC(=O)Nc2ccc(Cl)cc2)c(-n2nc3ccccc3n2)c1,2.5%,-1.5,-27.1%,?,-6.7%,2.4
O=C(O)c1ccc(Cn2nnc3sc4c(c3c2=O)CCCC4)cc1,-0.8%,166.6*,-26.0%,-9.8%,-20.6%,41.3*
Cc1cc(Cl)ccc1NC(=S)NCc1ccccc1,-0.9%,-3.9,-1.3%,0.9%,11.8%,1.7
CC(=O)/C(N=Nc1ccc(C(=O)O)cc1)=C(\C)O,-1.4%,3.5,-10.5%,1.1%,3.7%,-1.9
Clc1ccc(-c2csc(N3CCC(c4ccccc4)C3)n2)cc1 (stereo not given),1.0%,94.9*,-23.6%,-11.8%,14.4%,18.8
O=C(c1ccc2c(c1)OCO2)N1CCc2ccccc2C1,-2.1%,55.1*,-9.5%,-8.0%,3.6%,70.4*
N/C(=N\OC(=O)CCCOc1ccccc1)c1ccccc1,-4.2%,13.5,-21.6%,-1.7%,55.7%,22.9*
CN1CCCC1CCNc1ccc2c(=O)c3ccccc3oc2c1 (stereo not given),-3.1%,32.7,11.3%,-5.5%,20.9%,40.9*
Cc1ccc2nc(/C(C#N)=C\c3cc(C)n(-c4cccc([N+](=O)[O-])c4)c3C)[nH]c2c1,-3.4%,-5.1,-25.9%,2.5%,3.4%,14.6
Cc1ccc(N(CC(=O)Nc2c(C)cccc2C)S(C)(=O)=O)cc1,3.1%,-7.6,-15.8%,-5.8%,-6.7%,-0.5
CC(=O)N1CCCN(C(=O)c2cc(COc3c(F)cccc3F)on2)CC1,3.0%,12.2,4.8%,13.7%,0.9%,3.7
Cc1ccc(Cn2ccc(=O)c(OCc3ccccc3)c2C)cc1,8.5%,118.3,5.2%,-19.5%,7.2%,24.3
CCNC(=S)N/N=C/c1cn(Cc2ccc(F)cc2)c2ccccc12,?,-13.1,-48.9%,-10.1%,0.0%,0.4
Cn1c(=O)c2[nH]c(NCCCN3CCOCC3)nc2n(C)c1=O,-3.2%,-8.2,-14.7%,-2.1%,7.6%,-2.8
O=c1c2ccccc2nc2c3ccccc3c(NCc3ccccn3)nn12,-1.3%,-9.7,-24.4%,0.2%,89.3%,2.0
O=C(NN=C1C2CC3CC1CC(Cl)(C3)C2)c1cccs1,-5.0%,35.1,-22.1%,3.4%,55.9%,44.7*
SMILES,SARS PLP yeast,Shiga toxin inh,AmpC inh no detg,AmpC inh detg,AMA1-RON2 inh,CHX counter
CCO/C=C/C(=O)N(C)CCC#N,1.3%,-6.2,-3.9%,?,12.3%,-2.4
Brc1ccc(OCCN2CCOCC2)cc1,-6.7%,23.0*,-7.6%,-3.3%,-12.9%,15.2
CC[C@H](C)[C@@H](NC(=O)O[C@@H]1C(=O)c2cc(Br)ccc2O[C@H]1c1ccc2c(c1)OCO2)C(=O)OC,-5.9%,37.2,35.5µM*,-8.2%,nt,9.5
Cn1c(SCc2ccc(F)cc2)nnc1-c1cnccn1,0.6%,60.6*,-16.0%,0.9%,-2.8%,20.2*
CC(NC(=O)CN(C)S(=O)(=O)c1ccc(Br)s1)c1ccccc1 (stereo not given),2.0%,84.1*,6.7%,-2.2%,-19.7%,36.0*
Clc1cccc(Cl)c1COn1nnc2ccccc21,-3.5%,37.3,-32.9%,3.5%,8.7%,24.9*
C/C(=N/NC(=O)c1ccoc1C)c1cccc(NC(=O)C(F)(F)F)c1,0.4%,104.5*,4.7%,5.6%,67.9%,59.4*
Brc1ccc(OCc2cn3ccccc3n2)cc1,-2.3%,73.3*,-14.5%[2.29 µM],1.4%,23.6%,36.2*
